In the library only some 21% were active in any assay of this set; here they are far more common.
HCMV antiviral = inhibitors of human cytomegalovirus; HFF cells, HCMV-luciferase reporter, 72 h; hits give low values; activity change, negative = inhibition, % at 57.5 µM; 410,000 compounds, 4.5% hits; AID 1259415; in the data active = activity change below about -60%; inconclusive = no clear call, values can overlap the other calls; inactive = above about -39%; also: % is scaled to controls: 0 for no effect and ±100 for the full control effect
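Cell-based, HFFs, 1000 cells/well, 16 h 37C; cpds in DMSO + HCMV-luc, MOI 1 PFU/cell; 72 h 37C; OneGlo luminescence after 5 min RT; norm. to buffer vs Salinomycin 10uM.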
Pf growth 48h = P. falciparum growth inhibition at 48 hours (one generation) | 310,000 compounds, 5.9% hits | Potency, µM (highest dose often 28.7 µM), for the others: at the top dose activity change, negative = inhibition, actives largely listed as inhibitors | P. falciparum luciferase growth in erythrocytes, 48 h; also: potency is read from the fitted curve at half-maximal effect; % is scaled to controls: 0 for no effect and ±100 for the full control effect
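A one-generation exposure of luciferase-tagged malaria parasites in RPMI 1640/Albumax erythrocyte culture, 37 C and 5% CO2. Inhibition is inferred from decreased luminescence after adding detection reagent.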
HCV inh = blocks hepatitis C virus. AID 651820. Huh7.5.1 HCVcc-Cre infection, luciferase reporter, 44 h. 340,000 compounds, 3.4% hits. Potency, µM (titrated, usually from 41.8 µM), without a hit: at the top dose activity change, negative = inhibition, hits mostly inhibitors; also: potency is read from the fitted curve at half-maximal effect; % is scaled to controls: 0 for no effect and ±100 for the full control effect
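Cells (1,000/well) were plated 4 h before compound, then infected with HCVcc-Cre virus (~0.5 moi). After 44 h further culture, infection was read as luciferase luminescence following a 15 min substrate incubation at room temperature.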
Pf growth 96h = inhibits malaria parasite growth, 96 h. P. falciparum luciferase reporter growth, 96 h. Potency, µM (series often up to 28.7 µM), inactives show at the highest dose activity change, negative = inhibition, most hits filed as inhibitors. 320,000 compounds, 6.9% hits. AID 504834; also: potency is read from the fitted curve at half-maximal effect; % is scaled to controls: 0 for no effect and ±100 for the full control effect
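Two parasite generations (96 h, 37 C, 5% CO2) of compound exposure in infected erythrocytes (0.05% parasitemia, 2% hematocrit). Luciferase-reporter P. falciparum; decreased luminescence indicates inhibited growth, aimed at apicoplast-acting delayed death.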
Shiga inhibitor = inhibitors of Shiga toxin in Vero cells. 290,000 compounds, 9.2% hits. Vero cells, Shiga toxin protein synthesis inhibition reporter. inhibition, % at 38.7 µM; in the data active = inhibition mostly above about 28%, no sharp cut-off; inactive = mostly below about 43%; also: 0% is about no effect
Cycloheximide cs = counter-screen hit for Shiga toxin inhibitors, cycloheximide. cell reporter, cycloheximide protein synthesis inhibition counterscreen. max response, %. 300,000 compounds, 12% hits. AID 2314; in the data active = max response mostly above about 13%, no sharp cut-off; inactive = mostly below about 14%; also: read at 38.3 µM for the half of the compounds with a filed dose; 0% is about no effect
Starred values were filed as active, the others as inactive; ? = inconclusive; / = no result given; + = active, no number; [ ] = another dose, or the depositor's remark. Unless noted, calls follow the shape of the dose curve; as a rule, active = well fitted inhibition curve with a large enough effect; inconclusive = small, poorly fitted or top-dose-only effect, or another doubt; inactive = no such curve, though single readings can be large or run the other way.

SMILES	HCMV antiviral	Pf growth 48h	HCV inh	Pf growth 96h	Shiga inhibitor	Cycloheximide cs
COc1cc(OC)c(/C=N/NC(=O)COc2cccc3cccnc23)c(OC)c1	11	-7%	5%	?	15	-3
OC1OC[C@H](O)[C@H](O)[C@H]1O (stereo partly specified)	/	/	/	/	-1	-6
O=C(Nc1ccc(Cl)cc1Cl)Nn1cnnc1	9	18%	6%	-25%	-4	-3
Cc1ccc(N(CCC#N)C(=O)CCl)cc1C	-100*	9.3µM*	10µM*	?	8	9
O=C(N/N=C/c1ccc(Cl)cc1Cl)c1cccc(F)c1	95	172%	?	192%	137*	33*
Cc1sc(NC(=O)c2ccc(=O)n(C)n2)nc1-c1ccccc1	-27	52%	2%	118%	42	32*
O=C(Nc1ccc(F)cc1)c1cc2cc(Cl)ccc2[nH]1	-11	/	-29%	-5%	32*	16*
C=CCc1c(C)nc(-c2ccccc2)nc1N/N=C(\C)c1ccccc1	57	11%	-20%	?	21	12*
CCCCCCNc1nc(-c2ccc(OC)cc2)c(CCC(=O)O)s1	-62*	3%	13%	7%	-14	-3
CCn1ncc(Br)c1C(=O)NC1CCCCCCC1	42	0%	3%	?	-4	-3
CCOc1ccc(-c2nc(CSc3nncs3)cs2)cc1OC	5	-12%	?	?	53	19*
CC1(C)C(=O)C=C[C@]2(C)[C@H]3CC[C@@]4(C)[C@H](c5ccoc5)OC(=O)[C@H]5O[C@]54[C@]3(C)[C@H](O)C[C@@H]12	/	12µM*	1%[8.37 µM]	8.3µM*	46	21*
NC(=S)N/N=C1\CC(c2ccc3c(c2)OCCO3)Oc2ccc(F)cc21 (stereo unspecified)	-32	?	?	12µM*	-11	-4
COCCn1c(-c2ccc(F)cc2)nc2oc3cc(OC)ccc3c(=O)c2c1=O	-24	?	4%	-3%	-29	-2
CCOC(=O)C1=C(CN2CCN(C(=O)c3ccco3)CC2)NC(=O)NC1c1ccc(F)cc1 (stereo unspecified)	-23	10µM*	?	33%	-3	8
Cc1ccc(-c2csc(NC(=O)c3ccc4c(=O)n5c(nc4c3)CCCCC5)n2)cc1	-66*	?	?	?	-11	-3
CNc1nc2cnc(Nc3cccc(F)c3)cc2n1-c1cccc(C(F)(F)F)c1	-30	/	/	/	/	/
CC(C)Oc1ccc(C(=O)N2CCN(C(=O)c3ccco3)CC2)cc1	32	-5%	19%	10µM*	-6	1
COc1ccc2o/c(=N\O)c(C(=O)Nc3ccccc3OC)cc2c1	11	23%	6%	/	27	7
O=C(CSc1nc2ccccc2c(=O)n1-c1ccccc1)N1CCc2ccccc2C1	-94*	?	13µM*	2.6µM*	-13	-1
CCOC(=O)c1sc(=S)n(-c2ccc(OC)cc2)c1N	-33	?	11%	?	7	8
COc1ccc(-c2cnc3c(NC=O)cc(-c4ccccc4OC)cn23)cc1OC	-80*	/	/	/	/	/
Cc1ccccc1OCCNC(=O)c1ccc2ccccc2n1	42	157%	12%	30%	93*	71*
COc1ccc(C(C)c2cc3c(cc2OCC(=O)O)OCO3)cc1 (stereo unspecified)	-14	/	/	/	/	/
CCC1Oc2ccccc2N(CC(=O)NCCC2=CCCCC2)C1=O (stereo unspecified)	-31	?	-18%	?	34	22
Cc1cccc(NC(=S)N2CCN(S(=O)(=O)c3cccc(F)c3)CC2)c1	-14	13µM*	6.3µM*	?	6	9
Cc1csc(C(=O)O)c1NC(=O)c1c(Cl)cccc1Cl	96	?	18%	-6%	-4	-2
OC[C@@H]1CN(Cc2ccncc2)C[C@H](n2cnc3c(NCc4ccco4)ncnc32)O1	-17	/	/	/	/	/
Clc1ccc2nc(N3CCCCC3)sc2c1	43	184%	?	?	82*	39*
